# From PubChem BioAssay (NCI)
# The panel holds about 83,000 compounds, 20% with a hit somewhere; the sample as a whole holds those more often.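 Activity criterion: percent growth below 10, measured after cells in 96-well plates were exposed to a single compound concentration for 48 hours.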 Values without a mark were called inactive. Calls of active or inactive are those of the source.
# Columns and labels:
# Assay in all cases: NCI-60 one-dose screen, 48 h (100 = growth as untreated, 0 = no growth, -100 = all killed)
# Settings in all cases: 10 µM
# SR leukemia = test system: SR leukemia
# OVCAR-8 ovarian = test system: OVCAR-8 ovarian
# OVCAR-4 ovarian = test system: OVCAR-4 ovarian
# SK-OV-3 ovarian = test system: SK-OV-3 ovarian
# IGROV1 ovarian = test system: IGROV1 ovarian
# OVCAR-3 ovarian = test system: OVCAR-3 ovarian
# HS 578T breast = test system: HS 578T breast
# NCI/ADR-RES ovarian = test system: NCI/ADR-RES ovarian
# OVCAR-5 ovarian = test system: OVCAR-5 ovarian
# RPMI-8226 leukemia = test system: RPMI-8226 leukemia
SMILES,growth (SR leukemia),growth (OVCAR-8 ovarian),growth (OVCAR-4 ovarian),growth (SK-OV-3 ovarian),growth (IGROV1 ovarian),growth (OVCAR-3 ovarian),growth (HS 578T breast),growth (NCI/ADR-RES ovarian),growth (OVCAR-5 ovarian),growth (RPMI-8226 leukemia)
CS(=O)(=O)Nc1ccc([N+](=O)[O-])cc1Oc1ccccc1,87%,92.1%,97%,97.3%,106%,95.4%,98.2%,96.8%,–,–
COc1ccc(-c2nnc(SC/C(=N\O)c3ccccc3)o2)cc1,100%,107%,104%,87.9%,–,99.1%,94%,91.2%,108%,–
Cc1cc(C#Cc2ccccc2)ccc1-n1c(/C=C/c2cc(O)ccc2O)nc2ccccc2c1=O,-26% (active),16.3%,19.2%,-49.3% (active),-12.6% (active),-46.2% (active),31.8%,6.37% (active),-24.5% (active),–
N=C(N)c1ccc(-c2ccc(-c3ccccc3)s2)s1,–,-39.9% (active),-70.2% (active),-50.1% (active),-31.1% (active),-41.3% (active),-21% (active),-35.2% (active),-23.7% (active),-44.3% (active)
O=C(Cn1ccc(=O)[nH]c1=O)c1ccc([N+](=O)[O-])o1,–,103%,97.9%,112%,123%,–,116%,107%,114%,65.5%
COc1cc(-c2cc(-c3cc(OC)c(OC)c(OC)c3)nc3nc(N)[nH]c(=O)c23)ccc1Oc1ccnc2cc(Cl)ccc12,–,42.1%,39%,–,52.8%,-26.1% (active),36.3%,21.8%,103%,19.7%
C/C(=N\NC(N)=S)C(C)(C)O,–,55.3%,66.6%,109%,22.4%,53.1%,97.1%,32.7%,105%,74%
C[C@@H]1N=C(c2ccc(Br)cc2)Nc2nc3ccccn3c2C1=O,–,72.5%,77.5%,72%,43.1%,17.3%,71.3%,39.4%,82.4%,94%
Cc1ccc(C)c2c1sc1nc3n[nH]c(N)c3c(=N)n12,–,97.9%,101%,127%,127%,114%,107%,110%,106%,93.2%
CCOC(=O)Cn1nnc(-c2ccc(OCc3ccccc3F)cc2)n1,–,101%,86.4%,93.5%,87.9%,100%,81.2%,57%,92.6%,90.8%
COc1cccc2c1O/C(=C\c1ccc([N+](=O)[O-])s1)C2=O,–,24.7%,74.2%,96.6%,25.9%,-16.7% (active),40.8%,87.5%,101%,25.7%
Cc1ccc(Cl)cc1Nc1nc(C(F)(F)F)ccc1C(=O)N/N=C/c1c(Cl)cccc1Cl,–,10.6%,17.5%,-8.46% (active),-8.67% (active),-28.5% (active),-10.1% (active),5.19% (active),24.2%,-51.2% (active)
COc1ccc(-c2nnc(COc3ccc(NC(=O)Nc4ccccc4)cc3F)o2)cc1,–,96.1%,75.7%,–,99.2%,2.7% (active),82%,97.4%,114%,51.3%
COc1cc(OC)cc(-c2n/c(=C\c3c(O)[nH]c4ccc(OC)cc34)cc3c2=Nc2ccccc2-3)c1,–,72.7%,15.3%,126%,86.5%,94.6%,95.3%,69.4%,122%,77.8%
Cn1cnc([N+](=O)[O-])c1/C=C1\Oc2ccc(Cl)cc2C1=O,–,72.5%,92.3%,96.2%,73.1%,86%,104%,100%,108%,70.7%
COc1cc(C(=O)n2nc(N)c3c(C)cc(C)nc32)cc(OC)c1OC,–,84.4%,92.8%,92.3%,86%,–,83.2%,60.8%,118%,59.6%
CCCc1ccnc(NS(=O)(=O)c2ccc(N)cc2)n1,–,75.2%,54.7%,95.9%,96.4%,73.5%,82%,112%,117%,41.4%
N#Cc1ccc(-n2cnc(NC(=O)[C@H]3CCN(C#N)C3)c2)cc1,–,15.5%,28.9%,62.5%,20.8%,11.4%,19.2%,36.6%,23.8%,16.2%
CCc1cc2n(n1)-c1ncc(C(=O)OC)cc1Oc1ccccc1-2,–,97.8%,100%,102%,97%,106%,97%,103%,105%,–
CN1CCN(c2nc(-c3cccnc3)nc3sc4c(c23)CCCCCC4)CC1,–,95.1%,80.8%,97.2%,102%,95.8%,85.3%,89.3%,104%,80.6%
Nc1nc(SCC#CCCl)c2[nH]cnc2n1,–,71.2%,43.1%,49.6%,25.4%,54.5%,73.6%,67%,90.8%,36.2%
Cc1cc(C)c2nc(C)c(C)[n+]([O-])c2c1,–,94%,107%,85.4%,–,110%,112%,104%,99.6%,90.7%
CCOC(=O)[C@@H]1[C@H](c2ccccc2)[C@H]([N+](=O)[O-])[C@H](c2cn(-c3ccccc3)nc2C)N1Cc1ccccc1,–,71.4%,77.5%,–,99.9%,82.8%,90.5%,71.6%,106%,50%
CCCc1c(C)nc2scc(-c3ccc(Cl)cc3)n2c1=O,–,107%,97.3%,103%,107%,104%,101%,101%,104%,96.4%
CC1(CO)CCCC12OCCO2 (stereo not drawn),–,106%,111%,–,104%,–,119%,113%,97.3%,100%
CC(C)C[C@H](NC(=O)Cn1ccc2ccccc2c1=O)B(O)O,–,88.2%,93.3%,96.7%,107%,42.3%,90%,103%,76.9%,11.9%
Cn1cnc([N+](=O)[O-])c1Sc1nnc(-c2ccccc2)c(-c2ccccc2)n1,–,102%,73.9%,120%,72%,51.3%,106%,82.3%,93.6%,43.8%
O=C1NN(c2ccccc2)C(c2cccnc2)=N/C1=C\c1cccnc1,–,106%,94.3%,104%,103%,89.8%,87.1%,91.2%,85.8%,83.3%
COc1ccc(C2C=C(c3ccc(Cl)c(Cl)c3)N=C3SC(C)=CN32)cc1OC (stereo not drawn),–,68.7%,72.9%,109%,72.2%,60.9%,90.8%,79.4%,97.1%,38.4%
COc1cc(-c2nc3ccccc3[nH]2)ccc1OCC(=O)N=Nc1c(O)[nH]c2ccccc12,–,49.1%,76.4%,101%,93.2%,79.6%,83.7%,109%,109%,–
